From PubChem BioAssay (EPA / NIEHS)
Calls of active or inactive are those of the source. The calls were made as follows: active = hit-call score of the fitted dose curve at least 0.9, where 1 is the maximum; inactive = score below 0.9.

What follows are molecules tested against Nuclear respiratory factor 1 (Homo sapiens) (UniProt Q16656) (assay: ATG_NRF1_CIS: Attagene CIS-FACTORIAL HepG2 Assay for human Nuclear Respiratory Factor 1 (NRF1) Orphan Gene (AID 2282987)). Details: HepG2 NRF1 cis-element reporter, Attagene multiplex; actives raise or lower the signal.
Sequence of Nuclear respiratory factor 1 (Homo sapiens) (Q16656 whole entry, looked up): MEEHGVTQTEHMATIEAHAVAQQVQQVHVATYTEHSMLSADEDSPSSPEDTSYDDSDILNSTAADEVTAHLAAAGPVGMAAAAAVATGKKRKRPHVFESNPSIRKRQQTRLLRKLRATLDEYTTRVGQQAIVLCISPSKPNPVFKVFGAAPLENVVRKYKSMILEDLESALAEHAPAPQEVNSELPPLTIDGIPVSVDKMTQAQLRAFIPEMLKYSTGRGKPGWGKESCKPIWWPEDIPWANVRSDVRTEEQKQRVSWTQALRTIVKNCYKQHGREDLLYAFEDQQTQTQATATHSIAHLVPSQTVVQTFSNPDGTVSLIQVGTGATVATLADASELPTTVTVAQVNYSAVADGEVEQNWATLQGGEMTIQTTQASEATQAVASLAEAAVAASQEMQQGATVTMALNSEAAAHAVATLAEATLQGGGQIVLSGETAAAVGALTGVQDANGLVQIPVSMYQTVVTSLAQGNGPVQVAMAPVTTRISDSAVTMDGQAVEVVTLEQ
Experimental: ATG_CIS is a cell-based, multiplexed-readout assay that uses HepG2, a human liver cell line, with measurements taken at 24 hours after chemical dosing in a 24-well plate.ATG_NRF1_CIS is one of 52 assay component(s) measured or calculated from the ATG_CIS assay. It is designed to make measurements of mRNA induction, a form of inducible reporter, as detected with fluorescence intensity signals by Reverse transcription polymerase chain reaction (RT-PCR) and Capillary electrophoresis technology.Data from the assay component ATG_NRF1_CIS was analyzed into 1 assay endpoint. This assay endpoint, ATG_NRF1_CIS, was analyzed with bidirectional fitting relative to DMSO as the negative control and baseline of activity. Using a type of inducible reporter, measures of mRNA for gain or loss-of-signal activity can be used to understand the reporter gene at the transcription factor-level as they relate to the gene NRF1. Furthermore, this assay endpoint can be referred to as a primary readout, because this assay has produced multiple assay endpoints where this one serves a reporter gene function. To generalize the intended target to other relatable targets, this assay endpoint is annotated to the dna binding intended target family, where the subfamily is nuclear respiratory factors.
Human liver HepG2 cells are transiently transfected with multiple reporter transcription units (MRTUs) in 6-well plates using FuGene 6 reagent (Roche; 3 ml FuGene/1 mg DNA). The MRTU constructs are regulated by a cis-regulating element (promoter). […] A major difference between the CIS and TRANS system is that in CIS activities of endogenous TFs are measured, whereas the TRANS assay evaluates changes in activities of exogenous, chimeric NR-Gal4 proteins. […] At the end of 24 hour incubation, total RNA was isolated using TriZol reagent (Invitrogen). The isolated RNA is then reverse-transcribed using oligo(dT) primer and Mo-MLV reverse transcriptase (Invitrogen) with DNAse I (Ambion) treatment for 30 min. The one-tenth of the produced cDNA was amplified by PCR using Taq DNA polymerase (Invitrogen) and two reporter sequence-specific primers. The PCR products were fluorescently labeled by primer extension with 6-arboxyfluorescein (6-FAM) 5'-labeled reporter sequence-specific primer (2 min at 95 C, 20 s at 68 C and 10 min at 72 C) and these products were digested with 5U of HpaI (New England Biolabs) for 2h at 37 C. The fragments were purified using Qiaquick PCR columns (Qiagen), analyzed on an ABI 3130xL genetic analyzer (Applied Biosystems) with peak positions identified by using a set of X-rhodamine (ROX)-labeled MapMarker1000 molecular weight standards (BioVentures). The raw capillary electrophoresis data was processed using Attagraph software (Attagene).

SMILES	outcome	AC50
c1cc(OCC2CO2)ccc1Cc1ccc(OCC2CO2)cc1 (stereo not given)	inactive	–
CCOP(=O)(OCC)Oc1ccc([N+](=O)[O-])cc1	inactive	–
S=c1[nH]c2ccccc2[nH]1	inactive	–
CCOC(=O)COc1ccc(Cl)cc1Cl	inactive	–
COc1cc(OC)c(OC)cc1C=O	inactive	–
C=CC(=O)OCC(CC)CCCC (stereo not given)	inactive	–
CCOC(=O)NC(=S)Nc1ccccc1NC(=S)NC(=O)OCC	inactive	–
COC(=O)c1ccccc1S(=O)(=O)NC(=O)Nc1nc(C)cc(C)n1	inactive	–
N#CCNCC#N	inactive	–
CCc1cccc(C)c1N(C(=O)CCl)[C@@H](C)COC	inactive	–
C[N+](C)(C)CC(=O)[O-]	inactive	–
SCc1ccco1	inactive	–
C=CCc1ccc(OC(=O)Cc2ccccc2)c(OC)c1	inactive	–
CCCCOC(=O)CCC(=O)OCCCC	inactive	–
C[C@]12CC[C@H]3[C@@H](CC[C@@]45O[C@@H]4C(O)=C(C#N)C[C@]35C)[C@@H]1CC[C@@H]2O	inactive	–
CCCCCc1cc(O)cc(O)c1	inactive	–
CCOP(O)OCC	inactive	–
C[N+](=O)[O-]	inactive	–
N#CCCCl	inactive	–
CC(C)(c1cc(Cl)c(O)c(Cl)c1)c1cc(Cl)c(O)c(Cl)c1	inactive	–

SMILES	outcome	AC50
O=C(O)c1cc[c]([Hg][Cl])cc1	inactive	–
COc1ccc(CO)cc1	inactive	–
CCc1cc(C)cc(CC)c1-c1c(OC(=O)C(C)(C)C)n2n(c1=O)CCOCC2	inactive	–
O=C1C(Cl)=C(Cl)C(=O)C(Cl)=C1Cl	inactive	–
N#Cc1cc(I)c(O)c(I)c1	inactive	–
O=S(=O)(O)OOS(=O)(=O)O	inactive	–
CC(C)C(=O)Cl	inactive	–
Oc1cc(Cl)ccc1Cl	inactive	–
CSc1nc(N=[N+]=[N-])nc(NC(C)C)n1	inactive	–
Oc1ccc(C2(c3ccc(O)cc3)c3ccccc3-c3ccccc32)cc1	–	19.1 µM (active)
BrCBr	inactive	–
CCCCOP(=O)(O)OCCCC	inactive	–
CC1OC(C)OC(C)O1 (stereo not given)	inactive	–
CCCC=NO	inactive	–
[Cl-].[Cl-].[Cl-].[Yb+3]	inactive	–
C=C(Cl)Cl	inactive	–
CC(C)CCCCCCCOC(=O)c1ccccc1C(=O)OCCCCCCCC(C)C	inactive	–
C=Cc1cccc(CCl)c1	inactive	–
O=C(CCl)c1ccccc1	–	54.4 µM (active)
CCOP(=O)(OCC)OCC	inactive	–
